Consider 38 compounds from PubChem BioAssay (Tox21).

Records with an inconclusive call do not appear. Entries that show only a call come without a potency. Calls of active or inactive are those of the source. Unless noted, the call rests on the fitted dose curve; in most records, active means well fitted cell-killing curve with a large enough effect in the repeat runs; inconclusive means weak or mixed curves, or effect the other way; inactive means flat fitted curve, though single readings scatter.

Sequence of Estrogen receptor beta (Homo sapiens) (Q92731 whole entry, looked up): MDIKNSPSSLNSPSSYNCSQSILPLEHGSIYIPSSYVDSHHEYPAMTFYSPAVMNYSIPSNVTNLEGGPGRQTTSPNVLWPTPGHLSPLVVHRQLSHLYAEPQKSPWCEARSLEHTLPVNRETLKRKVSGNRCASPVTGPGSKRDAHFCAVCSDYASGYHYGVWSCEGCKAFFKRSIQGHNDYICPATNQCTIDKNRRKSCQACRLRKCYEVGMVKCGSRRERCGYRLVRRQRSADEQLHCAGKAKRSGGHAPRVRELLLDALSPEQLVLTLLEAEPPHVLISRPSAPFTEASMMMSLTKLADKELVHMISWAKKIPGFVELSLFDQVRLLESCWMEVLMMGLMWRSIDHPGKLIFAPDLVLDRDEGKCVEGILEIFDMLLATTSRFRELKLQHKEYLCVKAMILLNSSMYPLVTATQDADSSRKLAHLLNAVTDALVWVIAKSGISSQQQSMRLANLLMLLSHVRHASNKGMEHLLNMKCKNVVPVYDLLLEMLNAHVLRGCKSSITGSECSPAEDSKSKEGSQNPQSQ

Tested on in the first test: not listed separately
Briefly: qHTS assay to identify small molecule agonists of the sonic hedgehog signaling (Shh) pathway (AID 1259368; calls by dose curve; further: nearly all actives have a fitted effect of over 15% in size). Conditions: NIH/3T3 Gli1-Luc reporter, luciferase, 24 h, hits give high values; series mostly up to 92.4 µM. The essentials: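 NIH/3T3-derived 3T3Gli1-Luc cells with stably integrated Gli1-driven firefly luciferase, 2,000 cells/well, compounds added after 4 hr. Incubated 24 hr at 37C, 5% CO2; luminescence read after 30 min with luciferase reagent at room temperature.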
(Quantitative high-throughput screening tests each substance at several concentrations.)
Regarding `O=[N+]([O-])c1cc(Cl)c(Cl)c(Cl)c1`, the compound was called inactive.

Turning to `CCCCOC(=O)c1ccccc1N`, the compound was classed as inactive.

With `ClCC(Cl)Cl`, the call was inactive.

As for `N#CC(O)c1ccccc1` (centres undefined), the outcome was inactive.

Tested on in a further test: not listed separately
Briefly: qHTS assay to identify small molecule antagonists of the sonic hedgehog signaling (Shh) pathway (AID 1259369; calls by dose curve; further: nearly all actives have a fitted effect of over 45% in size; further: potency means the concentration at half of the fitted maximal effect). As to conditions: NIH/3T3 Gli1-Luc reporter, Shh antagonist, luminescence 24 h; series mostly up to 92.4 µM. The essentials: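 NIH/3T3-derived Gli1-Luc reporter cells plated 4 h, dosed with compound, then stimulated with conditioned medium for 24 h at 37 C. Firefly luciferase luminescence read after 30 min with detection reagent at room temperature.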
As to `CC1CCCCC1NC(=O)Nc1ccccc1` (centres undefined), the Potency result is “inactive”.

Consider `CCCSC(=O)N(CCC)CCC`, for which the Potency entry is “inactive”.

As for `CCS(=O)(=O)CCSP(=O)(OC)OC`, the Potency entry was “inactive”.

On to `C=CCC1=C(C)[C@@H](OC(=O)[C@@H]2[C@@H](C=C(C)C)C2(C)C)CC1=O`, for which the Potency entry is “inactive”.

Consider `O=C(CCN1CC1)OCC(CO)(COC(=O)CCN1CC1)COC(=O)CCN1CC1`, for which the Potency result is “inactive”.

Regarding `COc1cccc2c1cc([N+](=O)[O-])c1c(C(=O)O)cc3c(c12)OCO3`, the Potency was 1.54 µM (active).

Consider `CC(CC(C#N)(c1ccccc1)c1ccccc1)N(C)C` (centres undefined), for which the Potency entry is “inactive”.

`CCCCC(=O)Cl`: the Potency result is “inactive”.

Turning to `O=[N+]([O-])c1cccc(O)c1`, the Potency result is “inactive”.

As to `CCCCN(CCCCO)N=O`, the Potency entry was “inactive”.

With `CCCCCCBr`, the Potency entry was “inactive”.

Take `Cc1ccccc1CO[C@@H]1C[C@@]2(C(C)C)CC[C@]1(C)O2`: the Potency entry is “inactive”.

`O=[N+]([O-])c1cccc2c([N+](=O)[O-])cccc12`: the Potency result is “inactive”.

On to `CCNc1nc(NC(C)C)nc(OC)n1`, for which the Potency entry is “inactive”.

As to `COC(C)(C)C`, the Potency entry was “inactive”.

With `CC(C)COP(=O)(OCC(C)C)OCC(C)C`, the Potency entry is “inactive”.

Regarding `CNC(=O)Oc1cccc(C(C)C)c1`, the Potency result was “inactive”.

On to `COc1cc(OC)nc(Sc2cccc(Cl)c2C(=O)O)n1`, for which the Potency result is “inactive”.

As to `CCC#N`, the Potency result was “inactive”.

`CC1CCC(=O)O1` (centres undefined): the Potency result was “inactive”.

For the compound `CC(C)[N+](=O)[O-]`, the Potency entry is “inactive”.

For the compound `COc1cccc(C(=O)NN(C(=O)c2cc(C)cc(C)c2)C(C)(C)C)c1C`, the Potency result is “inactive”.

In the case of `CCOC(=O)NC(=S)Nc1ccccc1NC(=S)NC(=O)OCC`, the Potency result was “inactive”.

For the compound `COCC(=O)N(c1c(C)cccc1C)N1CCOC1=O`, the Potency entry was “inactive”.

For `CCOP(=S)(Oc1cnc(C(C)(C)C)nc1)OC(C)C` (centres undefined), the Potency entry is “inactive”.

In the case of `O=[N+]([O-])c1cc(Cl)c(Cl)c(Cl)c1`, the Potency result is “inactive”.

For the compound `CCCCOC(=O)c1ccccc1N`, the Potency result is “inactive”.

Regarding `ClCC(Cl)Cl`, the Potency entry is “inactive”.

Take `N#CC(O)c1ccccc1` (centres undefined): the Potency entry was “inactive”.

The target in a further test is Estrogen receptor beta (Homo sapiens) (UniProt Q92731). Briefly: qHTS assay to identify small molecule agonists of the estrogen receptor beta (ER-beta) signaling pathway (AID 1259377; active means well fitted activation curve with a large enough effect in the signal ratio in the repeat runs, not every such curve was filed as active; the % refers to the signal ratio). Conditions: ER-beta-UAS-bla HEK293T, beta-lactamase FRET ratio, 16 h; series mostly up to 92.4 µM. The essentials:
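qHTS in ER-beta-UAS-bla HEK293T cells: 6 hr settling, then 16 hr compound at 37C, then LiveBLAzer substrate 2 h at RT before fluorescence reading.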
In the case of `CC1CCCCC1NC(=O)Nc1ccccc1` (centres undefined), the outcome was inactive.

With `N#CC(CCc1ccc(Cl)cc1)(Cn1cncn1)c1ccccc1` (centres undefined), the outcome was inactive.

As to `[As]#[In]`, the result was inactive.

As for `Fc1ccc(C2(Cn3cncn3)OC2c2ccccc2Cl)cc1` (centres undefined), the result was inactive.

`CCCCN(CCCCO)N=O`: the result was inactive.

In the case of `CCCSP(=O)(OCC)Oc1ccc(Br)cc1Cl` (centres undefined), the result was inactive.

Take `O=C(Nc1ccccc1)N(Cc1ccc(Cl)cc1)C1CCCC1`: the result was inactive.

`COC(C)(C)C`: the result was inactive.

On to `COc1cccc(C(=O)NN(C(=O)c2cc(C)cc(C)c2)C(C)(C)C)c1C`, for which the result was inactive.

For the compound `O=[N+]([O-])c1cc(Cl)c(Cl)c(Cl)c1`, the outcome was inactive.

`CCCCOC(=O)c1ccccc1N`: the result was inactive.

As to `N#CC(O)c1ccccc1` (centres undefined), the result was inactive.

The next test has the same target. The test can be described thus: qHTS assay to identify small molecule antagonists of the estrogen receptor beta (ER-beta) signaling pathway (AID 1259378; active means well fitted inhibition curve with a large enough effect in the signal ratio in the repeat runs, not every such curve was filed as active; the % refers to the signal ratio; further: potency means the concentration at half of the fitted maximal effect). As to conditions: ER-beta-UAS-bla HEK293T, beta-lactamase FRET ratio, 16 h; series mostly up to 92.4 µM. A digest of the protocol: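 ER-beta-UAS-bla HEK293T (GripTite) cells in 2% charcoal-stripped FBS medium were preincubated 6 hr at 37C, dosed with compound, then stimulated with 1 nM E2 (final) for 16 hr; beta-lactamase reporter read by B/G FRET fluorescence after 2 hr substrate loading.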
For `CC1CCCCC1NC(=O)Nc1ccccc1` (centres undefined), the Potency entry was “inactive”.

For `N#CC(CCc1ccc(Cl)cc1)(Cn1cncn1)c1ccccc1` (centres undefined), the Potency is 30.6 µM (active).

In the case of `[As]#[In]`, the Potency entry was “inactive”.

As to `COc1cccc2c1cc([N+](=O)[O-])c1c(C(=O)O)cc3c(c12)OCO3`, the Potency is 19.3 µM (active).

As to `Fc1ccc(C2(Cn3cncn3)OC2c2ccccc2Cl)cc1` (centres undefined), the Potency is 30.6 µM (active).

Take `CCCCC(=O)Cl`: the Potency result was “inactive”.

With `CCCCN(CCCCO)N=O`, the Potency entry was “inactive”.

As for `O=C(Nc1ccccc1)N(Cc1ccc(Cl)cc1)C1CCCC1`, the Potency is 24.3 µM (active).

Regarding `COC(C)(C)C`, the Potency entry is “inactive”.

With `CC(C)COP(=O)(OCC(C)C)OCC(C)C`, the Potency result is “inactive”.

Regarding `CCC#N`, the Potency entry is “inactive”.

Take `CC(C1CC1)C(O)(Cn1cncn1)c1ccc(Cl)cc1` (centres undefined): the Potency result was “inactive”.

Consider `COc1cccc(C(=O)NN(C(=O)c2cc(C)cc(C)c2)C(C)(C)C)c1C`, for which the Potency entry is “inactive”.

Take `CCOC(=O)NC(=S)Nc1ccccc1NC(=S)NC(=O)OCC`: the Potency result was “inactive”.

`O=[N+]([O-])c1cc(Cl)c(Cl)c(Cl)c1`: the Potency result was “inactive”.

As to `CCCCOC(=O)c1ccccc1N`, the Potency result is “inactive”.

As to `N#CC(O)c1ccccc1` (centres undefined), the Potency entry is “inactive”.

Tested on in the next test: not listed separately
Briefly: qHTS assay to identify small molecule agonists of the androgen receptor (AR) signaling pathway in the presence of an antagonist - cell viability counter screen (AID 1259379). Further: nearly all actives have a fitted effect of over 25% in size. Further: potency means the concentration at half of the fitted maximal effect. Conditions: MDA-kb2 viability, CellTiter-Fluor, 16 h; series mostly up to 92.4 µM. The essentials: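 MDA-kb2 cells (MMTV-luciferase, AR/GR), 3,000/well, 5 h attachment, then 3.0 µM nilutamide (final) and compounds at 15 concentrations. Viability by CellTiter-Fluor fluorescence after 16 h at 37 °C, 0% CO2, in the reporter wells.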
Regarding `CC1CCCCC1NC(=O)Nc1ccccc1` (centres undefined), the Potency result was “inactive”.

Turning to `CCCSC(=O)N(CCC)CCC`, the Potency entry was “inactive”.

In the case of `CC1(C(=O)Nc2ccc(O)c(Cl)c2Cl)CCCCC1`, the Potency result is “inactive”.

For the compound `N#CC(CCc1ccc(Cl)cc1)(Cn1cncn1)c1ccccc1` (centres undefined), the Potency was 48.6 µM (active).

With `CCS(=O)(=O)CCSP(=O)(OC)OC`, the Potency entry is “inactive”.

For the compound `[As]#[In]`, the Potency result was “inactive”.

Consider `C=CCC1=C(C)[C@@H](OC(=O)[C@@H]2[C@@H](C=C(C)C)C2(C)C)CC1=O`, for which the Potency was 48.6 µM (active).

Regarding `O=C(CCN1CC1)OCC(CO)(COC(=O)CCN1CC1)COC(=O)CCN1CC1`, the Potency result is “inactive”.

Take `COc1cccc2c1cc([N+](=O)[O-])c1c(C(=O)O)cc3c(c12)OCO3`: the Potency was 48.6 µM (active).

For `CC(CC(C#N)(c1ccccc1)c1ccccc1)N(C)C` (centres undefined), the Potency entry was “inactive”.

Take `Fc1ccc(C2(Cn3cncn3)OC2c2ccccc2Cl)cc1` (centres undefined): the Potency result is “inactive”.

`COC(=O)COc1ccc(Cl)cc1Cl`: the Potency result was “inactive”.

Turning to `CCCCC(=O)Cl`, the Potency entry is “inactive”.

Regarding `O=[N+]([O-])c1cccc(O)c1`, the Potency result was “inactive”.

For the compound `CCCCN(CCCCO)N=O`, the Potency entry is “inactive”.

Take `CCCCCCBr`: the Potency result is “inactive”.

For `CCCSP(=O)(OCC)Oc1ccc(Br)cc1Cl` (centres undefined), the Potency entry was “inactive”.

For the compound `O=C(Nc1ccccc1)N(Cc1ccc(Cl)cc1)C1CCCC1`, the Potency was 68.6 µM (active).

Regarding `Cc1ccccc1CO[C@@H]1C[C@@]2(C(C)C)CC[C@]1(C)O2`, the Potency result was “inactive”.

With `CCNc1nc(NC(C)C)nc(OC)n1`, the Potency result was “inactive”.

As for `COC(C)(C)C`, the Potency result was “inactive”.

For the compound `CC(C)COP(=O)(OCC(C)C)OCC(C)C`, the Potency entry was “inactive”.

On to `CNC(=O)Oc1cccc(C(C)C)c1`, for which the Potency entry was “inactive”.

Regarding `COc1cc(OC)nc(Sc2cccc(Cl)c2C(=O)O)n1`, the Potency result is “inactive”.

Regarding `C[C@]1(O)CC[C@H]2[C@@H]3CCC4=CC(=O)CC[C@]4(C)[C@@]3(F)[C@@H](O)C[C@@]21C`, the Potency result was “inactive”.

In the case of `CCC#N`, the Potency entry is “inactive”.

As to `CC(C1CC1)C(O)(Cn1cncn1)c1ccc(Cl)cc1` (centres undefined), the Potency entry was “inactive”.

On to `CC1CCC(=O)O1` (centres undefined), for which the Potency result was “inactive”.

As for `CC(C)[N+](=O)[O-]`, the Potency result was “inactive”.

Regarding `COc1cccc(C(=O)NN(C(=O)c2cc(C)cc(C)c2)C(C)(C)C)c1C`, the Potency result is “inactive”.

Regarding `CCOC(=O)NC(=S)Nc1ccccc1NC(=S)NC(=O)OCC`, the Potency result is “inactive”.

As for `COCC(=O)N(c1c(C)cccc1C)N1CCOC1=O`, the Potency entry was “inactive”.

With `CCOP(=S)(Oc1cnc(C(C)(C)C)nc1)OC(C)C` (centres undefined), the Potency entry was “inactive”.

Take `O=[N+]([O-])c1cc(Cl)c(Cl)c(Cl)c1`: the Potency is 54 µM (active).

Consider `CCCCOC(=O)c1ccccc1N`, for which the Potency result is “inactive”.

`ClCC(Cl)Cl`: the Potency entry was “inactive”.

With `N#CC(O)c1ccccc1` (centres undefined), the Potency entry was “inactive”.
